# According to the supplement of paper PMC10338343:
# ± gives the standard deviation.
# Test system: MILI (PIWIL2) piRISC loaded with L1MC piRNA (26 nt)
# Assay: pre-steady-state target cleavage rate (min^-1); guide: L1MC piRNA 5'p-UAACUAAAUACUAUGCAAGCUGUAGG; MIWI and MILI are mouse PIWI proteins and EfPiwi is from a freshwater sponge; tags in brackets are library labels; higher = faster piRNA-guided slicing of the target
# Conditions: auxiliary factor: 500 nM mouse GTSF1
# Outline: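 Active affinity-purified piRISC carrying one synthetic guide (1 nM) was mixed with a transcribed, DNA-blocked target RNA library […] in HEPES–potassium acetate buffer at 33 °C for 0–8 or 0–960 min, with or without 500 nM GTSF1 partner protein. Uncleaved targets were then sequenced and normalised to depth and to weakly complementary targets. Three trials were pooled, and k3 was capped at 0.0001 min^-1. A burst-and-steady-state fit was applied to obtain the pre-steady-state cleavage rate.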
# 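Further: 1 nM active piRISC with 0.1 nM target library at 33 °C single turnover.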
row,Sequence,pre-steady-state target cleavage rate
1,UCCUGGAUGAGCUUGCAUAGUAUUAUGAAA,0.00473 ± 0.0045
2,UCCUGGAACAGCUUGCAUAGUUAAUAGUAA,0.0133 ± 0.0056
3,UCCUGGAUGACCUUGCAUAGUAUUUACUUA,0.0753 ± 0.027
4,UCCUGGAUCAGCUUGCAUUGUAUUUACUUA,0.146 ± 0.027
5,UCCUCCUACAGCUUGCAUAGUUAAUUCAAA,0.0506 ± 0.016
6,UCCUGGAUGUCGAUGCAUAGUAUUUUCUUA,0.011 ± 0.006
7,UCCUGGUACAGCUUGCAUAGUAUAAACAAA,0.0195 ± 0.0074
8,UCCUGGAUCAGCUUCGUUAGUAUUUAGUAA,0.02 ± 0.0056
9,UCCUGGUACAGCUUGCACUAGUAUUUAGUUA,0.109 ± 0.027
10,UCCUGGUACACCUUGCAUACUAUUUAGUUA,0.228 ± 0.072
11,UCCUGGUACACGUUGCAUAGUAUUUUCAAA,0.02 ± 0.011
12,UCCUGGAACUGCUUGCAUAGUAUUUUCAAA,0.0118 ± 0.0046
13,UCCUGGAACAGCUUGCAUAGUAUAAUGUUA,0.0834 ± 0.018
14,UCCUGGAUGAGCUUGCAUGUAUUUAGUUA,0.0097 ± 0.004
15,UCCUGGAUGUGCUUGGAUACUAUUUAGUUA,0.0156 ± 0.0061
16,UCCUGGAUGUGCUUCGUUAGUAUUUAGUUA,0.00476 ± 0.0034
17,UCCUGCUACAGCUUGGUUAGUAUUUAGAAA,0.018 ± 0.007
18,UCCUGGUACAGCUUGCAUAGUUUUUUCAAA,0.0153 ± 0.0075

row,Sequence,pre-steady-state target cleavage rate
1,UCCUGGAUGAGCAUGCAUAGAAUUUAGUUA,0.0184 ± 0.008
2,UCCUGCUACAGCUUGCAUAGAAUUUACUUA,0.107 ± 0.031
3,UCCUGGAUGUGCUAGCAUAGUAUUUAGAAA,0.0422 ± 0.012
4,UCCUGGUAGAGCUUGCAUAGUAUUUUCAAA,0.00621 ± 0.0031
5,UCCUGGAUGUCCUAGCAUACUAUUUAGUUA,0.0115 ± 0.0063
6,UCCUGCUACAGCUUGCAUAGUUAUUUCAAA,0.0109 ± 0.0051
7,UCCUGGAUGUGCUUGCAUAGAAUUUAGUUA,0.0203 ± 0.0071
8,UCCUGGUACACGUUGCAUAGUAUUUAGAAA,0.0229 ± 0.011
9,UCCUGGAUGAGCAUGCAUAGUAUUUUGUUA,0.115 ± 0.025
10,UCCUGGAACAGCUUGCAUAGUUAAUAGUUA,0.0282 ± 0.01
11,UCCUGGAUCAGCUUGCAUAGUAUUAUCUUA,0.0326 ± 0.0079
12,UCCUGGAACAGCUUGCAUAGUAAAUAGUAA,0.143 ± 0.035
13,UCCUGCUACACGAUGCAUAGUAUUUUCAAA,0.117 ± 0.034
14,UCCUGCUACAGCAACCAUAGUAUUUAGAAA,0.102 ± 0.03
15,UCCUGGAUCAGCUUGCAUAGUAUUAACAAA,0.0885 ± 0.022
16,UCCUGCUACACGUUGCAUAGUAUUUUCAAA,0.00757 ± 0.0052
17,UCCUGGAUGUCGAUGCAUUGUAUUUAGUUA,0.0091 ± 0.0037
18,UCCUGGAUGUCCUAGGAUAGUAUUUAGUUA,0.0104 ± 0.0042
